# For part of these data: Entries with a potency or affinity are not part of this list.
# Assays:
# Design in all cases: scale not given: direction of the effect not stated beside the values
# [1] = target: Protein translocase subunit SecA (Escherichia coli (strain K12)) (UniProt P10408); test: Assay to Identify E. coli SecA ATPase Inhibitors; type: functional; settings: 30 µM
# [2] = target: T1, Ubiquitin-activating enzyme e1, putative (Leishmania donovani (strain BPK282A1)) (UniProt E9BSI1); test: Leishmania donovani Ubiquitin Activating Enzyme (LdE1); type: functional; settings: 30 µM
# T1 sequence (whole entry): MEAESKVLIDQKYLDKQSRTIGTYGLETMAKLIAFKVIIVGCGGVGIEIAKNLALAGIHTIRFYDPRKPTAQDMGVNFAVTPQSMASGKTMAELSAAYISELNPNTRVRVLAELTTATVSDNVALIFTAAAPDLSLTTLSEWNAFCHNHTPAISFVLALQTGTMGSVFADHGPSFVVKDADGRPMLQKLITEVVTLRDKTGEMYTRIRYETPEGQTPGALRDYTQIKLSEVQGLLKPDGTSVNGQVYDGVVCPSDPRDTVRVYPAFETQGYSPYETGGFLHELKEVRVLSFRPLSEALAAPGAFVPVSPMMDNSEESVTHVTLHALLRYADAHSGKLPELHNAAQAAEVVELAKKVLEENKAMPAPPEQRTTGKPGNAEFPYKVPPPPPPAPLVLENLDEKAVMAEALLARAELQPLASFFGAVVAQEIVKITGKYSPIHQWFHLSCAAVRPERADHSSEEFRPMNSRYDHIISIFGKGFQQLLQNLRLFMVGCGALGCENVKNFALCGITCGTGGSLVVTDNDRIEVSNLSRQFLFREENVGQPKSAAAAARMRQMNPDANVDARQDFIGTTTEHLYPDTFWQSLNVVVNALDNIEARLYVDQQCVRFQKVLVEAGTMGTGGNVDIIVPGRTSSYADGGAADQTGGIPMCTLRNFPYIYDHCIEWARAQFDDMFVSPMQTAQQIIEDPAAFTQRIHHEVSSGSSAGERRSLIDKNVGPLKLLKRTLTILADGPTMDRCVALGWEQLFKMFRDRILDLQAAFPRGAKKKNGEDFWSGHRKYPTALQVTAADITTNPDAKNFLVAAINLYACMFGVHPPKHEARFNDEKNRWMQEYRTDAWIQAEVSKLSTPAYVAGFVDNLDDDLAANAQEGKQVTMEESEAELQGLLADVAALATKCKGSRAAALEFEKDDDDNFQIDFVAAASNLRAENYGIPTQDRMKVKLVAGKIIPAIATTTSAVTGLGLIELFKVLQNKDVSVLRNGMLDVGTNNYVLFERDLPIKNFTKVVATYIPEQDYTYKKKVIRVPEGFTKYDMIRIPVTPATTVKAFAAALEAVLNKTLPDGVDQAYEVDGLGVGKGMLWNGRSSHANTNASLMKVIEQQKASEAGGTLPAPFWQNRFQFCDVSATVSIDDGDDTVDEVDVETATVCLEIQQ
# [3] = target: T2, Aspartate--tRNA(Asp/Asn) ligase (Mycobacterium tuberculosis (strain ATCC 25618 / H37Rv)) (UniProt P9WFW3); test: Assay for Asp RNA synthetase-1 from Mycobacterium tuberculosis; type: functional; settings: 30 µM; further: in the data most compounds retested in dose-response had high values
# T2 sequence (whole entry): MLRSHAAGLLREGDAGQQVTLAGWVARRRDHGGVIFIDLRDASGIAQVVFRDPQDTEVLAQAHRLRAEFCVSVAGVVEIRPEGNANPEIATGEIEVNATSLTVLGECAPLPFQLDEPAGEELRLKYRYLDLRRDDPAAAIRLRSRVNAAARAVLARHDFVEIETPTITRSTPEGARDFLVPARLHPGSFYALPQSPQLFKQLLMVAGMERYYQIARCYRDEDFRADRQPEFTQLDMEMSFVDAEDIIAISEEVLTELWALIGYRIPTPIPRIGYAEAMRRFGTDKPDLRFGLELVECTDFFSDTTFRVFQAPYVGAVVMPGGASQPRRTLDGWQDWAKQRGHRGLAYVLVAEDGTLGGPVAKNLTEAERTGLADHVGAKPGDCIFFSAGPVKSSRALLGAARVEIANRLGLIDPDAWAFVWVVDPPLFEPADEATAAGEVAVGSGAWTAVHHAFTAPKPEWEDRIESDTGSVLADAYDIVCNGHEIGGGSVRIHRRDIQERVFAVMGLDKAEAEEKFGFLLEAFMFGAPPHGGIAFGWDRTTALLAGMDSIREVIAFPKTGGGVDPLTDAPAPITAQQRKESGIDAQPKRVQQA
# [4] = target: AMP-activated protein kinase, AMPK (Homo sapiens) (UniProt P54646+O43741+P54619+Q9UGJ0+Q9Y478+Q13131+Q9UGI9); test: AMP-dependent Kinase enzyme assay. An in vitro enzyme assay that detects ADP turnover that is directly proportional to AMPK activity. This uses naive AMPK that is activated during the assay with MK-8722; type: functional; settings: 30 µM
# [5] = target: Sialic acid-binding Ig-like lectin 9 (Homo sapiens) (UniProt Q9Y336); test: Hs-Siglec9 ALPHAscreen SOP 20170721; settings: 10 µM
# [6] = test system: Trypanosoma cruzi; test: Trypanosoma cruzi phosphomannomutase and mannose-1-phosphate guanylyltransferase assay; type: functional; settings: 10 µM
# [7] = target: T3, Arginase-2, mitochondrial (Homo sapiens) (UniProt P78540); test: in vitro enzyme assay to detect the production of urea directly proportional to the activity of Arginase II; type: functional; settings: 33.3 µM; further: in the data most compounds retested in dose-response had high values
# T3 sequence (whole entry): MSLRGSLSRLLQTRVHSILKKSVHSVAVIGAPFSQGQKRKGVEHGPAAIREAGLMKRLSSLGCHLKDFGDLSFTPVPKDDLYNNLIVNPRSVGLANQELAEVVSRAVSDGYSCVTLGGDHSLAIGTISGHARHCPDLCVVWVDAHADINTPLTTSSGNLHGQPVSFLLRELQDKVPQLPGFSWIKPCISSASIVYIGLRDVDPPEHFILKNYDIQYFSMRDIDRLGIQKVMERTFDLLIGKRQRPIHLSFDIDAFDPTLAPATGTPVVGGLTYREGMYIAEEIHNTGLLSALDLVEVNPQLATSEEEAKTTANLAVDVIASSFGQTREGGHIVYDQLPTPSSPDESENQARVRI
# [8] = target: T4, Proteasome subunit beta (Trypanosoma cruzi) (UniProt O96673); test: Trypanosoma cruzi proteasome chymotrypsin-like activity (TcProtChymo) assay.; further: in the data most compounds retested in dose-response had high values; type: functional; settings: 9.37 µM
# T4 sequence (whole entry): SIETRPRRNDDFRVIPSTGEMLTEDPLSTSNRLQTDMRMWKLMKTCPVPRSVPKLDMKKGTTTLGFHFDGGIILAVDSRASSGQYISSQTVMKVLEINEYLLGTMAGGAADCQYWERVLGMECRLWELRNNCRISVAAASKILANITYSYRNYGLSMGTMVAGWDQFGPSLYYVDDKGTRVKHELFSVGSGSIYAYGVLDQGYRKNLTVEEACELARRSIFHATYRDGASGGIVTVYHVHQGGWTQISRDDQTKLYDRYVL
# [9] = species: Homo sapiens; test: To identify inhibition of the IFN signalling (Jak-Stat) pathway via expression of an eGFP reporter gene under the control of an IFN-stimulated response element (ISRE) containing MxA promoter.; type: functional; settings: 30 µM
# [10] = target: Shiga toxin 2 (Escherichia coli O157:H7) (UniProt P09385+P09386); test: E. coli 0.157:H7 Shiga Toxin SOP - stx2 screening assay; type: functional; settings: 30 µM
# [11] = target: T5, Tyrosyl-tRNA synthetase, putative (Trypanosoma cruzi (strain CL Brener)) (UniProt Q4DSP6); test: Trypanosoma cruzi tyrosyl tRNA synthetase (TcYRS) _High Tyrosine SOP; type: functional; settings: 30 µM; further: in the data most compounds retested in dose-response had high values
# T5 sequence (whole entry): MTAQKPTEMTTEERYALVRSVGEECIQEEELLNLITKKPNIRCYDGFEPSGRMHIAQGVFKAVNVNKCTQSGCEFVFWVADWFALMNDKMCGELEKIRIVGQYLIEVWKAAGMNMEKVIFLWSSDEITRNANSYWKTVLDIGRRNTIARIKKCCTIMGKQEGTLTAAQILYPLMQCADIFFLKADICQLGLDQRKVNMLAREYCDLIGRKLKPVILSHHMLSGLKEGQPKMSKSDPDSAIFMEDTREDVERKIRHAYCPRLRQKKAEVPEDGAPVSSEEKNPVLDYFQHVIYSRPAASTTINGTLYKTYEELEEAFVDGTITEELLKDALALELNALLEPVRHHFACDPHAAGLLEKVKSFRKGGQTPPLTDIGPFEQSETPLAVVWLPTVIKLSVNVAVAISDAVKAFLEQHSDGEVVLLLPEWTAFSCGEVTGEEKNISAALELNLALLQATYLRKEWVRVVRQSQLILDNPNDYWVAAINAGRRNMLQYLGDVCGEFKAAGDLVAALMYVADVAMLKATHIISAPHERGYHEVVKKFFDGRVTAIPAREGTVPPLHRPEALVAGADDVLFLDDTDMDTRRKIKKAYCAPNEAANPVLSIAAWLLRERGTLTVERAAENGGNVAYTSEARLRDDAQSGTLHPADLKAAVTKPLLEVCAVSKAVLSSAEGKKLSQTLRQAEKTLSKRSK
# [12] = target: T5, Tyrosyl-tRNA synthetase, putative (Trypanosoma cruzi (strain CL Brener)); test: Trypanosoma cruzi tyrosyl tRNA synthetase (TcYRS) SOP; type: functional; settings: 30 µM
# [13] = target: Chromo domain-containing protein 1 (Saccharomyces cerevisiae (strain ATCC 204508 / S288c) (Baker's yeast)) (UniProt P32657); test: ScCHD-1 Enzyme Inhibition Assay; type: functional; settings: 30 µM; further: in the data most compounds retested in dose-response had high values
# Chain of Chromo domain-containing protein 1 (Saccharomyces cerevisiae (strain ATCC 204508 / S288c) (Baker's yeast)) (P32657 whole entry, the tested form may be a part): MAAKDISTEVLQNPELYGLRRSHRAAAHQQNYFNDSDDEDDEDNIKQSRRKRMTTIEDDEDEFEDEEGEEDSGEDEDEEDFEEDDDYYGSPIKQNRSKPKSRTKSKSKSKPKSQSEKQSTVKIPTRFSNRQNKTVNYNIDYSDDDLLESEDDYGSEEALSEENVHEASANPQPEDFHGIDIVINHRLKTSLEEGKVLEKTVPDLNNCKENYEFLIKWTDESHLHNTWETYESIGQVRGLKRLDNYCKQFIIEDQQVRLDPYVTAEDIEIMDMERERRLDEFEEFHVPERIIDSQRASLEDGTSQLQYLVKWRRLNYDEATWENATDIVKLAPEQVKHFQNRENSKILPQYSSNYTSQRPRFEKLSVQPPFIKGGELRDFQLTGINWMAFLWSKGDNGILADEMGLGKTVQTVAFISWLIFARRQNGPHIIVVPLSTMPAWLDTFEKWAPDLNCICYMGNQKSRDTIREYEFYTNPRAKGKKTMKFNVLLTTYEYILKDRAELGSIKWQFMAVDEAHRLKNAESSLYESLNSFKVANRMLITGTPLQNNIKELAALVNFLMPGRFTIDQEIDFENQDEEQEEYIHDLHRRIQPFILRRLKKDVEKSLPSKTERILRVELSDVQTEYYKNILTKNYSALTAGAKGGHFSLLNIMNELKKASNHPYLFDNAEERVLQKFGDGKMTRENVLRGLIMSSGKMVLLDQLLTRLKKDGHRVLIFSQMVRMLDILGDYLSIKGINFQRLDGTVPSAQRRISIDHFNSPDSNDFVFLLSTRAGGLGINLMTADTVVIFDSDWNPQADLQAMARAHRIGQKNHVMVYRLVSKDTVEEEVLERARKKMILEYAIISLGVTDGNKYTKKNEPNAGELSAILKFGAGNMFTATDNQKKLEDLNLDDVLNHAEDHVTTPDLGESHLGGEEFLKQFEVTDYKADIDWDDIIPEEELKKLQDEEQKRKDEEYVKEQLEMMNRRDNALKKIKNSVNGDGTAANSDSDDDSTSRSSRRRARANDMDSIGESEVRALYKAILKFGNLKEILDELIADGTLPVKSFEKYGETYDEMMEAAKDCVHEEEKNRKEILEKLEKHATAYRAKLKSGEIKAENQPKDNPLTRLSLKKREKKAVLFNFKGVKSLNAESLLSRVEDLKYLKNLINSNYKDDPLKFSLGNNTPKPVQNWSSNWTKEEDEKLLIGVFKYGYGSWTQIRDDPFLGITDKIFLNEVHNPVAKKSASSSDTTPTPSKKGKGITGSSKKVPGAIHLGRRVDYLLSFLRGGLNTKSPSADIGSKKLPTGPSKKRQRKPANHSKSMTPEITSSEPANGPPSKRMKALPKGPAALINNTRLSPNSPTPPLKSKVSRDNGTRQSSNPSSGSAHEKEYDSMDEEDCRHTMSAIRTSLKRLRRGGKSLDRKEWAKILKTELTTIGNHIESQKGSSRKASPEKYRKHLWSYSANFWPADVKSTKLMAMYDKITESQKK
# Chain of Sialic acid-binding Ig-like lectin 9 (Homo sapiens) (Q9Y336 whole entry): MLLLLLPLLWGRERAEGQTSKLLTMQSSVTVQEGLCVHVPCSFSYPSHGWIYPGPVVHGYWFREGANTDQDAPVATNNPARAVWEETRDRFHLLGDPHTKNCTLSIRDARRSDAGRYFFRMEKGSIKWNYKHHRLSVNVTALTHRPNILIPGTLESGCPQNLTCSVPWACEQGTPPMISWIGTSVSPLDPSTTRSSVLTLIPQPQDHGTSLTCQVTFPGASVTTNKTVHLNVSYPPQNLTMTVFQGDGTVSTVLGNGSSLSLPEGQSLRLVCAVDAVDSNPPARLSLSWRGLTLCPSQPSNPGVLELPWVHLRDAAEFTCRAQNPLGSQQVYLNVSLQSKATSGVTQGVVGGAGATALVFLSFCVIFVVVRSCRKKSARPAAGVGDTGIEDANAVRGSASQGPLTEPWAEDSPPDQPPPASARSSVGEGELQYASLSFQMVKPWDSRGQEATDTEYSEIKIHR
# Chain of Protein translocase subunit SecA (Escherichia coli (strain K12)) (P10408 whole entry): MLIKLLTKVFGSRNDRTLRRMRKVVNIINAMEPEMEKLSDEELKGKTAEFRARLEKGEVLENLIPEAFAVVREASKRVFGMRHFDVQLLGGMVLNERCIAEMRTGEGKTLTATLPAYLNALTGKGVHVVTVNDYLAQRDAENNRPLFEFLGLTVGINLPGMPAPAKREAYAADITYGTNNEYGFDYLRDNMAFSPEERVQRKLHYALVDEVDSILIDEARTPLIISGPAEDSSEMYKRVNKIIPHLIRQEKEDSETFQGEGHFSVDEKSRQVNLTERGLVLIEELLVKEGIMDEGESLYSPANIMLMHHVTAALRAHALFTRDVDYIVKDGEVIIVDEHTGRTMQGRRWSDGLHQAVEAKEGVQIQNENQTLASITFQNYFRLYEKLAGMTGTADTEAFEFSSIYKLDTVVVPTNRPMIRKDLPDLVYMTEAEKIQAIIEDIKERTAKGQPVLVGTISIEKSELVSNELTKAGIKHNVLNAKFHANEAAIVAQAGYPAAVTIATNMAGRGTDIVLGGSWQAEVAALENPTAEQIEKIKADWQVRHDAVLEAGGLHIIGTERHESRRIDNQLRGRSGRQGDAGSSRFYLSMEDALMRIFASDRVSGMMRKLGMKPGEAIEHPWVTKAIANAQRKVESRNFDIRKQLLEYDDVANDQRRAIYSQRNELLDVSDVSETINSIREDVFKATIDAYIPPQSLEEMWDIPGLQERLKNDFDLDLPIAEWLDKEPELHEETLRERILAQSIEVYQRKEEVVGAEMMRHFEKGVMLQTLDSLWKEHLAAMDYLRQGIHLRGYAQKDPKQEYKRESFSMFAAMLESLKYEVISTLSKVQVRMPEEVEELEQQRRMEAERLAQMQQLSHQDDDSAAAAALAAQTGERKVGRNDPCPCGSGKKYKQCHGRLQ
Compound,Percent Effect [1],Percent Effect [2],Percent Effect [3],Percent Effect [4],Percent Effect [5],Percent Effect [6],Percent Effect [7],Percent Effect [8],Percent Effect [9],Percent Effect [10],Percent Effect [11],Percent Effect [12],Percent Effect [13]
CCOCC(O)CN1CCN(C(=O)Cc2ccc3c(c2)CCO3)CC1 (configuration not stated),1.74%,10.5%,0.3%,2.16%,5%,-3.76%,6.51%,21.4%,19.4%,30.7%,3.43%,12.2%,-2.97%
O=C(NC1CCC1)[C@@H]1C[C@@H]2CCN(Cc3ccncc3)C[C@H]2O1,-4.4%,8%,-3.87%,0.172%,2.75%,5.79%,-52.1%,8.21%,21.8%,1.98%,4.17%,12.5%,-8.66%
Cc1n[nH]c2c1C(c1ccsc1)SCC(=O)N2 (configuration not stated),0.859%,15.6%,6.57%,7.18%,-13.4%,-4.24%,0.645%,16%,19.9%,1.07%,5.29%,6.41%,-7.85%
CN(C)C(=O)COC[C@H]1CC[C@@H]2[C@@H](CCN2Cc2ccccn2)O1,1.44%,2.7%,-8.07%,-3.81%,1.03%,4.1%,2.5%,8.88%,-3.32%,-6.42%,-14.8%,3.66%,-2.81%
c1cc(CN2CCO[C@H]3[C@H](OCC4CCCC4)CC[C@@H]32)ccn1,-2.78%,5.41%,5.76%,0.694%,-1.13%,-3.81%,1.59%,19%,24.5%,1.34%,-2.16%,7.69%,2.01%
O=C1[C@H]2CN(CC3CC3)C[C@H]2CN1c1ccsc1,-6.19%,-2.7%,1.21%,4.91%,-3.17%,-2.44%,-1.59%,6.27%,-11.2%,-5.46%,3.24%,0%,5.84%
O=C(Cc1ccccc1)N1CCN(Cc2noc(C3CC3)n2)CC1,-1.81%,11.4%,-2.26%,0.817%,1.57%,-4.62%,-3.23%,12.9%,-5.12%,0.476%,7.29%,15.2%,-22.4%
COc1ccc(CN2C[C@@H]3OCCN(c4ncccn4)[C@@H]3C2)cc1,1.18%,0%,3.34%,11.4%,2.48%,-4.13%,2.1%,3.61%,22.3%,-20%,1.06%,-1.28%,0.371%
Fc1cnc(N2CCO[C@H]3CN(CC4CCC4)C[C@H]32)nc1,-5.78%,16%,-2.5%,-5.38%,0.543%,1.93%,-59.3%,14.5%,5.62%,-17.2%,-4.17%,17.5%,-17.8%

# Source: ChEMBL document CHEMBL3988442, “University of Dundee, Small-Polar-MMV Screening Library” (2021)
